Test systems include MOLT-4 leukemia; SR leukemia; RPMI-8226 leukemia; OVCAR-8 ovarian; OVCAR-5 ovarian; OVCAR-4 ovarian; SK-OV-3 ovarian; IGROV1 ovarian; OVCAR-3 ovarian; HS 578T breast; NCI/ADR-RES ovarian; T-47D breast; BT-549 breast; MDA-MB-435 melanoma; SW-620 colon; MCF7 breast; HCC-2998 colon; KM12 colon; HCT-116 colon.
Test in all cases: NCI-60 one-dose screen, 48 h (100 = growth as untreated, 0 = no growth, -100 = all killed)
Holding throughout (conditions): 10 µM unless noted

Molecules are shown by their SMILES. The panel holds about 83,000 compounds, 20% with a hit somewhere; the sample as a whole holds those more often.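 Compound tested at a single concentration for 48 hours in 96-well plates; a percent growth value below 10 was scored as active.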 A number with no mark means an inactive call. Calls of active or inactive are those of the source.

As for `CCCOC(=O)N[C@H]1CCc2c(Br)c(OC)c(OC)c(OC)c2-c2ccc(SC)c(=O)cc21`, the growth in the experiment with MOLT-4 leukemia was 10.7%; in the experiment with SR leukemia, 3.3% (active); in the experiment with RPMI-8226 leukemia, -9.16% (active); in the experiment with OVCAR-8 ovarian it was 13.4%; with OVCAR-5 ovarian, 36.7%; in the experiment on OVCAR-4 ovarian, 32.6%. In addition, the growth is 40.8% in the experiment on SK-OV-3 ovarian; 10.9% in the experiment on IGROV1 ovarian; -16.8% (active) in the experiment on OVCAR-3 ovarian; 1.06% (active) in the experiment on HS 578T breast; 10.4% in the experiment on NCI/ADR-RES ovarian; 51.5% in the experiment on T-47D breast. Besides, the growth with BT-549 breast was 2.53% (active); with MDA-MB-435 melanoma it was -49.4% (active); in the experiment on SW-620 colon, 15.3%; with MCF7 breast it was 10%; with HCC-2998 colon it was 16.2%; in the experiment with KM12 colon, -15.7% (active).
Regarding `O=C(O)C(O)C(O)C1[O][Sb]([c]2ccc([N+](=O)[O-])cc2)[O]C1CO` (stereo not given), the growth in the experiment with MOLT-4 leukemia was 98.2%; with SR leukemia, 102%; in the experiment with RPMI-8226 leukemia, 99.2%; with OVCAR-8 ovarian it was 105%; with OVCAR-5 ovarian, 103%; in the experiment with OVCAR-4 ovarian it was 112%. The growth with SK-OV-3 ovarian was 129%; with IGROV1 ovarian, 111%; in the experiment on OVCAR-3 ovarian, 114%; with HS 578T breast, 93.8%; in the experiment with NCI/ADR-RES ovarian it was 111%; in the experiment on T-47D breast, 109%. Besides, the growth in the experiment on BT-549 breast was 114%; in the experiment on MDA-MB-435 melanoma, 107%; in the experiment on MCF7 breast it was 93.9%; in the experiment on HCT-116 colon it was 104%; in the experiment with HCC-2998 colon it was 105%; in the experiment on KM12 colon, 108%.
As for `COC(=O)[C@@H](C)C[C@H](Cc1ccc(F)cc1)NC(=O)c1csc([C@@H](C[C@H](C(C)C)N(C)C(=O)[C@@H](NC(=O)[C@H]2CCCCN2C)C2CC2)OC(C)=O)n1`, the growth was 17.8% in the experiment with MOLT-4 leukemia; 17.5% in the experiment with SR leukemia; 20.4% with RPMI-8226 leukemia; 22.4% in the experiment on OVCAR-8 ovarian; 49.8% with OVCAR-5 ovarian; 46% in the experiment with OVCAR-4 ovarian. For the same compound, the growth with SK-OV-3 ovarian is 29.1%; in the experiment with IGROV1 ovarian, 30.7%; with OVCAR-3 ovarian it was -25% (active); with HS 578T breast, 41.1%; in the experiment with NCI/ADR-RES ovarian, 76.4%; in the experiment on T-47D breast, 60.1%. The growth in the experiment with BT-549 breast was -0.522% (active); in the experiment on MDA-MB-435 melanoma, -50.1% (active); in the experiment on SW-620 colon it was 27.2%; in the experiment on MCF7 breast it was 19.6%; with HCC-2998 colon, 28.8%; in the experiment on KM12 colon, 14%.
As to `C[C@]12CCc3sc(-c4cccc(F)c4)nc3C1=CC[C@@H]1[C@@H]2CC[C@]2(C)C(=O)CC[C@@H]12`, the growth is 5.82% (active) in the experiment on MOLT-4 leukemia; 5.11% (active) in the experiment on SR leukemia; -2.88% (active) in the experiment on RPMI-8226 leukemia; 28.5% with OVCAR-8 ovarian; 87.2% with OVCAR-5 ovarian; 65.1% in the experiment on OVCAR-4 ovarian. Further, the growth was 17.9% with SK-OV-3 ovarian; 0.597% (active) in the experiment with IGROV1 ovarian; 7.89% (active) in the experiment on OVCAR-3 ovarian; 27.4% with HS 578T breast; 68.3% in the experiment on NCI/ADR-RES ovarian; 3.07% (active) in the experiment with T-47D breast. The growth with BT-549 breast is 23.2%; in the experiment on MDA-MB-435 melanoma it was 49.2%; with SW-620 colon, 3.81% (active); in the experiment with MCF7 breast, 10.8%; in the experiment on HCC-2998 colon, 79.5%; in the experiment with KM12 colon it was 46.5%.
In the case of `O=C(Nc1ccc([N+](=O)[O-])cc1)C(Cl)(Cl)Cl`, the growth was 107% in the experiment with MOLT-4 leukemia; 94.1% with SR leukemia; 106% with RPMI-8226 leukemia; 100% with OVCAR-8 ovarian; 95.6% with OVCAR-5 ovarian; 103% in the experiment on OVCAR-4 ovarian. In addition, the growth in the experiment with SK-OV-3 ovarian is 115%; in the experiment on IGROV1 ovarian, 93.5%; in the experiment with OVCAR-3 ovarian, 117%; with HS 578T breast, 99.8%; in the experiment on NCI/ADR-RES ovarian it was 99.6%; in the experiment with T-47D breast it was 80.7%. Besides, the growth in the experiment with BT-549 breast is 91.6%; in the experiment on MDA-MB-435 melanoma, 104%; in the experiment with SW-620 colon, 105%; with MCF7 breast, 85.9%; in the experiment on HCT-116 colon it was 91.1%; in the experiment on KM12 colon, 97.1%.
With `Nc1cc2nc3ccccc3nc2cc1N`, the growth in the experiment with MOLT-4 leukemia is 91.1%; in the experiment with SR leukemia, 82.4%; with RPMI-8226 leukemia, 80%; with OVCAR-8 ovarian, 83%; with OVCAR-5 ovarian, 99.9%; with OVCAR-4 ovarian it was 84%. For the same compound, the growth in the experiment on SK-OV-3 ovarian was 82.3%; in the experiment on IGROV1 ovarian, 96%; with OVCAR-3 ovarian it was 92.1%; in the experiment with HS 578T breast it was 76.8%; in the experiment with NCI/ADR-RES ovarian it was 94.8%; in the experiment on T-47D breast, 52.7%. Also, the growth with BT-549 breast is 94%; in the experiment with MDA-MB-435 melanoma, 109%; with SW-620 colon it was 98%; in the experiment with MCF7 breast, 23.5%; with HCT-116 colon, 74.9%; in the experiment with HCC-2998 colon it was 96.8%. Besides, the growth with KM12 colon was 91.6%.
`CC1=C(O)[C@@](C)(CCCCC[C@H](C)CCCCc2ccc(O)cc2)OOC1=O`: the growth in the experiment on MOLT-4 leukemia is 86%; in the experiment with SR leukemia, 50.1%; in the experiment on RPMI-8226 leukemia, 85%; in the experiment on OVCAR-8 ovarian it was 93.4%; in the experiment with OVCAR-5 ovarian it was 103%; with OVCAR-4 ovarian, 100%. Further, the growth was 106% with SK-OV-3 ovarian; -11.1% (active) in the experiment with IGROV1 ovarian; 86.5% in the experiment on OVCAR-3 ovarian; 98.1% in the experiment with HS 578T breast; 88.5% in the experiment with NCI/ADR-RES ovarian; 89% in the experiment on T-47D breast. Moreover, the growth in the experiment with BT-549 breast is 97.4%; in the experiment on MDA-MB-435 melanoma, 82.6%; in the experiment on SW-620 colon it was 109%; in the experiment on MCF7 breast, 98.8%; with HCC-2998 colon, 115%; in the experiment with KM12 colon it was 90.1%.
As to `CC(C)(N)Cc1ccccc1`, the growth in the experiment on MOLT-4 leukemia is 103%; with SR leukemia, 100%; in the experiment on RPMI-8226 leukemia it was 99.9%; in the experiment on OVCAR-8 ovarian, 106%; in the experiment on OVCAR-5 ovarian, 109%; with OVCAR-4 ovarian, 112%. Further, the growth is 106% in the experiment with SK-OV-3 ovarian; 106% in the experiment with IGROV1 ovarian; 112% with OVCAR-3 ovarian; 96.6% in the experiment on HS 578T breast; 111% with NCI/ADR-RES ovarian; 107% with T-47D breast. Also, the growth was 101% in the experiment on BT-549 breast; 107% with MDA-MB-435 melanoma; 105% with SW-620 colon; 99.4% with MCF7 breast; 110% in the experiment on HCC-2998 colon; 105% in the experiment with KM12 colon.

The values above are taken from PubChem BioAssay (NCI).
